# A selection: hits, their analogues and other compounds. The true share with any hit is near 9.2%.
# Rab9 prom act: activators of Rab9 promoter; Huh7 Rab9 promoter-luciferase reporter, luminescence, 24 h; Potency, µM (doses to about 9.22 µM), for the others: top-dose activation, negative = inhibition, most hits filed as activators; hit rate 2.8% among 320,000; AID 485297; note: % of control where 0% means no effect; nearly all actives have a fitted effect of over 60% in size
#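 Stable Rab9-luc Huh7, 1500 cells/well, 2 h settle; cmpd in DMSO, 24 h, 37 °C/5% CO2; luciferase reagent 10 min RT; luminescence.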
# FLuc counter: firefly luciferase modulation, counter-screen for miR-21 project; P08659; purified FLuc, Km substrates, luminescence inhibition; Potency, µM (titrated, usually from 57.5 µM), for inactives: top-dose activity change, negative = inhibition, hits mostly inhibitors; hit rate 6.9% among 360,000;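 note: plate controls were vehicle for no effect and reference inhibitor for full effect; nearly all actives have a fitted effect of over 55% in size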
# Target sequence (P08659 whole entry, looked up): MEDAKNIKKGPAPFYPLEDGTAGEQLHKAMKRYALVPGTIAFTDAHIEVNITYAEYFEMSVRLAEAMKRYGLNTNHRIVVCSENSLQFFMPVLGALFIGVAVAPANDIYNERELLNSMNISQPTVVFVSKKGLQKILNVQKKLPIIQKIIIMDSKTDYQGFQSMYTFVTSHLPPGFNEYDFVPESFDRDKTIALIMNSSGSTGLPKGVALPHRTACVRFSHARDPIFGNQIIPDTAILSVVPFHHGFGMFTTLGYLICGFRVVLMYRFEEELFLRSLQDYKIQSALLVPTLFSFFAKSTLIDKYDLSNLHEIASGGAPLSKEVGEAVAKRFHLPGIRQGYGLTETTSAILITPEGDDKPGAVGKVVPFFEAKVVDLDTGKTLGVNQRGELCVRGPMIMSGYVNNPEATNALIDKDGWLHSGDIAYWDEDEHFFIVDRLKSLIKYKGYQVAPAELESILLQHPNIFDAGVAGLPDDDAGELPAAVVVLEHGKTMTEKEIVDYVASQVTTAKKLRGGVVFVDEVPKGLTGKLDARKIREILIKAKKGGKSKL
#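 Purified P. pyralis luciferase, 10 nM final, with Km-level 10 uM D-luciferin and 10 uM ATP in 50 mM Tris acetate pH 7.5, 10 mM Mg acetate, 0.01% Tween-20, 0.05% BSA; 6-point qHTS titration about 60 µM downward; luminescence read.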
# NPC1 prom act: NPC1 promoter activation | Huh7 NPC1 promoter luciferase reporter, 24 h | Potency, µM (top dose mostly 9.22 µM), for inactives: at the top dose activation, most hits filed as activators | hit rate 2.4% among 320,000 | AID 485313; note: % of control where 0% means no effect; nearly all actives have a fitted effect of over 60% in size
#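 Huh7 reporter cells (NPC1 promoter driving luciferase) are dosed with compound for 24 h at 37 °C, 5% CO2; luciferase detection reagent is then added and luminescence measured after 10 min at ambient temperature.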
# ELG1 DNA repair: ELG1-dependent DNA repair inhibition. HEK293T ELG1-luciferase reporter, luminescence, 16 h; DNA damage induced by 5-fluorouridine. Potency, µM (series often up to 46.1 µM), for inactives: top-dose activity change, negative = inhibition, actives largely listed as inhibitors. hit rate 2.3% among 330,000. AID 504467; note: % is set by controls: 0 for no effect and ±100 for the full control effect; nearly all actives have a fitted effect of over 55% in size
#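 5-Fluorouridine DNA damage + compound/DMSO, 2,000 cells/well, 16 h, 37 °C/5% CO2. ONE-Glo, 30 min RT, luminescence. Readout = decrease in reporter signal.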
# ELG1 genotoxic: inducers of genotoxicity in HEK293T ELG1-luciferase cells. HEK293T ELG1-luciferase reporter, luminescence, 16 h. hit rate 1.3% among 330,000. Potency, µM (doses to about 46 µM), inactives show top-dose activity change, positive = activation, most hits filed as activators; note: % of control where 0% means no effect; nearly all actives have a fitted effect of over 60% in size
#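 HEK293T cells expressing luciferase-tagged ELG1 were treated with compound or DMSO for 16 hr at 37°C. Luciferase activity was then read after 30 min with ONE-Glo at room temperature; rising signal flags genetic stress.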
# SMN2 splice enh: increases expression of the SMN2 splice variant; hit rate 2.8% among 210,000; AID 1458; HEK293 SMN2-luciferase splicing reporter, luminescence, 30-36 h; Potency, µM (highest dose often 46.1 µM), inactives show top-dose activity change, positive = activation, actives largely listed as activators; note: % of control where 0% means no effect; nearly all actives have a fitted effect of over 55% in size
#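 HEK293 cells carry an SMN2 […]–luciferase reporter in which exon 7 inclusion puts luciferase in frame. Cells were plated 10-12 h before compound addition, then incubated 30-36 h at 37C. ONE-Glo luminescence was read; sodium butyrate at 4.5 mM final served as control.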
# An asterisk follows results filed as active; ? = inconclusive; . = not tested or not shown; [ ] = dose if it differs, or a comment. Calls come from the whole dose curve; as a rule, active = well fitted curve in the direction sought with a large enough effect; inconclusive = small, poorly fitted or top-dose-only effect, or another doubt; inactive = no such curve, though single readings can be large; an effect the other way counts as inactive or inconclusive. Potency is the fitted concentration of half-maximal effect.
SMILES,Rab9 prom act,FLuc counter,NPC1 prom act,ELG1 DNA repair,ELG1 genotoxic,SMN2 splice enh
O=C(NCC1CCCO1)c1ccc(S(=O)(=O)N2CCC(c3nc4ccc(Cl)cc4[nH]3)CC2)cc1 (stereo not drawn),2%,0%,-1%,13µM*,-8%,-43%
O=C1Nc2ccccc2C1=Nc1ccc(F)cc1,-3%,5%,2%,-1%,2%,.
Cn1c(NCc2ccccc2O)nc2ccccc21,2.8µM*,21µM*,4µM*,?,?,?
CCOc1cc(/C=C2\C(=O)N(c3nc(-c4ccc(Br)cc4)cs3)N=C2c2ccccc2)ccc1O,-4%,1%,-8%,?,0%,-42%
CC(=O)c1cccc(NC(=O)c2ccc3c(c2)CCCC3)c1,4µM*,1.3µM*,2.5µM*,?,14%[9.26 µM],.
CCc1ccc(C(=O)COC(=O)c2nn(C)c(=O)c3ccccc23)cc1,-4%,19µM*,-2%,3%,0%,1%
CNC(=O)C(=O)Nc1nc(C23CC4CC(CC(C4)C2)C3)cs1,3.2µM*,-19%,?,?,13%,.
COc1ccc(C2CC(c3ccccc3)Nc3nc(NS(C)(=O)=O)nn32)cc1 (stereo not drawn),0%,-2%,3%,-4%,0%,.
CCc1ccc(C(=O)NC(=S)Nc2ccc3c(c2)OCCO3)cc1,4µM*,6µM*,2.8µM*,?,?,11µM*
CCCNC(=O)C1CCC(Cn2c(=O)c3sccc3n(Cc3cccc(OC)c3)c2=O)CC1 (stereo not drawn),.,1%,.,.,.,.
CC(OC(=O)C1=COCCO1)C(=O)Nc1ccc(Cl)cn1 (stereo not drawn),2%,4%,3%,-1%,1%,.
O=C(NCc1ccccc1Br)C1CCCO1 (stereo not drawn),4%,2%,1%,8%,2%,.
Cc1ccc(N2C(=O)CS(=O)(=O)CC2=O)cc1,-8%,-3%,-1%,1%,-1%,-3%
C/C(NC(=O)c1cccs1)=C1\C(=O)C[C@@H]2[C@H]1C2(C)C,?,15µM*,?,?,?,.
CCCC[C@H](CC)CN=C(N)NC(N)=NCCCCCCN=C(N)NC(N)=NC[C@@H](CC)CCCC,.,.,.,.,.,-9%[20.6 µM]
CCOC(=O)C1=C(C)NC(C)=C(C(=O)OCC)C1C(=O)OCC(N)=O,-2%,-2%,-1%,0%,5%,13%
S=c1nc2ccccc2c2nc(-c3ccccc3)[nH]n12,17%,27µM*,?,?,9%,-10%
CCC(C)(C)C(=O)Nc1nnc(CCc2ccccc2)s1,4µM*,?,2.8µM*,?,21µM*,.
CSc1ccc(/C=N/n2c(C3CCCCC3)n[nH]c2=S)cc1,-4%,1%,-2%,?,3%,.
CCOc1cccc(C(=O)N(Cc2ccc(N(C)C)cc2)CC2CCCO2)c1 (stereo not drawn),.,-3%,.,.,.,-11%
CCN(CC)c1ccc2cc(NC(=O)CCC(=O)O)c(=O)oc2c1,-28%,6.7µM*,-23%,0%,-12%,-55%
CC1CN(S(=O)(=O)c2cccc(C(=O)NCC3COc4ccccc4O3)c2)CC(C)O1 (stereo not drawn),-4%,17%,0%,?,-4%,.
C(=N\Nc1ccc2nncn2n1)/c1ccccn1,-2%,-3%,-1%,5.8µM*,?,.
CC(/C=N/NC(=O)c1cc(-c2cccnc2)nc2c1c(C)nn2-c1ccccc1)=C\c1ccccc1,1%,5%,-2%,5.8µM*,-10%,.
O=C(c1ccc(OCC2CCCO2)cc1)N1CCN(c2ccccc2)CC1 (stereo not drawn),-3%,-1%,-1%,2%,-3%,10%
SMILES,Rab9 prom act,FLuc counter,NPC1 prom act,ELG1 DNA repair,ELG1 genotoxic,SMN2 splice enh
Cc1cccc(N2CCN(C(=O)NCc3ccc(Cl)cc3)CC2)c1,-2%,0%,-7%,-28%,1%,15%
Cc1ccc(CN2C(=O)CN(C3CCC(C)CC3)C(=O)C2c2ccc(F)cc2)cc1 (stereo not drawn),.,-5%,.,.,.,.
O=c1c2c3c(sc2ncn1/N=C/c1ccccc1)CCCC3,22%,11µM*,25%,?,?,20µM*
COc1ccccc1NS(=O)(=O)c1cc(C(=O)NCC(C)(C)N2CCOCC2)ccc1C,-3%,-1%,-2%,-16%,0%,.
CCCc1nc2ccc(NC(=O)c3ccco3)cc2c(=O)n1Cc1ccc(Cl)cc1,9%,-16%,7%,?,-7%,-8%
COc1ccc(NC(=O)c2ccc3c(c2)OCO3)cc1,0.63µM*,3.4µM*,1.1µM*,?,5.2µM*,.
Cc1nccc2[nH]c(=O)c(C(=O)NC3CCCCC3C)cc12 (stereo not drawn),13%,1%,-1%,?,18%,13µM*
O=C(Nc1cccc(F)c1)N1CCC2(CC1)CCN(C(=O)c1csnn1)CC2,.,.,.,.,.,-20%
CCCCOc1ncnc2c1[nH]c1ccc(OC)cc12,1.4µM*,1.7µM*,0.56µM*,?,?,?
O=C(Nc1nc2ccccc2[nH]1)C1CC1,0%,?,-15%,18%,10%,10µM*
CCOC(=O)C1(N(CC)CC)Sc2cc(C)ccc2NC1=O (stereo not drawn),1%,-2%,-5%,-21%,-1%,-42%
CCOC(=O)C(C)N1C(=O)S/C(=C/c2cc(C)n(-c3ccncc3)c2C)C1=O (stereo not drawn),21%,?,0%,?,-5%,-20%
CC(=O)Nc1ccc(NC(=O)c2cc(-c3ccc4c(c3)OCCO4)on2)cc1,.,0.34µM*,.,.,.,.
COc1ccc(Cc2noc(-c3ccc(C)cc3)n2)cc1,14%,?,13%,?,?,-2%
CCCCN(c1ccccc1)c1ncnc2c1cnn2-c1ccc(Cl)cc1,.,13µM*,.,.,.,.
C=CCNC(=O)c1cc([N+](=O)[O-])cc2c(=O)[nH]c(Nc3ccc(Cl)c(Cl)c3)nc12,.,.,.,.,.,9%
CC(C)(C)C(=O)Nc1nnc(SCc2cccc(F)c2)s1,2µM*,19µM*,?,?,15%,?
CCCCC/C=C\C/C=C\C/C=C\CCCCC(=O)NC(C)C(=O)O (stereo not drawn),.,.,.,.,.,2%
Cc1ccc(C(=O)Nc2cccc3cccnc23)cc1Cl,.,11µM*,.,.,.,-13%
Cc1c(Cl)cccc1NC(=O)CSc1nnc(C)n1-c1ccccc1,7%,-1%,0%,?,-49%,-1%
CN1CCN(C(=O)c2c(NC(=O)c3ccco3)sc3c2CCC(C(C)(C)C)C3)CC1 (stereo not drawn),5%,-6%,2%,3%,0%,-16%
Cn1nc(C(F)(F)F)c(/C=N/OC(=O)c2ccccc2Cl)c1SCc1ccccc1Cl,-10%,-2%,-6%,13µM*,-16%,-26%
CCN(CC)c1ccc(NC(=O)c2ccco2)cc1,?,3µM*,1.6µM*,?,1.8µM*,3.2µM*
CCN(CC)c1ccc(NC(=O)/C=C\c2ccccc2Cl)cc1,27%,2.7µM*,26%,?,7.3µM*,?
